In assay [1] the target is Thyroid hormone receptor beta (Homo sapiens) (UniProt P10828). Briefly: qHTS assay for small molecule agonists of thyroid hormone receptor beta signaling (AID 588545; calls by dose curve;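 also: 0% = DMSO only and 100% = 10 nM T3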). As to conditions: TR-UAS-bla GripTite HEK 293, beta-lactamase ratio, agonist mode, 18 h, percent of T3 response, DMSO as zero; series mostly up to 76.7 µM. An outline of the steps:
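Compounds were tested as agonists in TR-UAS-bla-GripTite HEK 293 cells. After 18 hrs at 37 C, CCF4 substrate was added and fluorescence read after 2 hrs at room temperature.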
Background: In qHTS, concentration-response curves come from the screen itself.

Assay [2] can be described thus: qHTS assay for small molecule agonists of retinoid X receptor alpha signaling (AID 588544). The conditions noted are these: HEK293T RXRa-UAS-bla, beta-lactamase reporter, 18 h; 530 nm emission.
The nature of assay [3]: qHTS assay for small molecule antagonists of retinoid X receptor alpha signaling (AID 588546; active = well fitted inhibition curve with a large enough effect in the signal ratio, with a control signal flat, not every such curve was filed as active; the % refers to the signal ratio;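 also: cells stimulated with 9-cis-retinoic acid as agonist; % is scaled to controls: 0 for no effect and ±100 for the full control effect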). The conditions noted are these: HEK293T RXRa-UAS-bla, beta-lactamase ratio, antagonist mode; measured here: W530 green channel, cytotoxicity proxy. The procedure, abridged:
(§1)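 Beta-lactamase reporter inhibition, read as CCF4 fluorescence ratio (ex 405, em 460/530 nm) after 2 h at RT. HEK293T UAS-bla cells, 2500/well, were stimulated with 9-cis-RA at 500 or 100 nM final alongside test compound for 18 h at 37 C.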

Assay [4] addresses Retinoic acid receptor RXR-alpha (Homo sapiens) (UniProt P19793). The description is as above. As to conditions: HEK293T RXRa-UAS-bla, beta-lactamase ratio, antagonist mode. An outline of the steps: as §1
For assay [5], the target named is Thyroid hormone receptor beta (Homo sapiens) (UniProt P10828). Description: qHTS assay for small molecule antagonists of thyroid hormone receptor beta signaling (AID 588547; active = well fitted inhibition curve with a large enough effect in the signal ratio, with a control signal flat, not every such curve was filed as active; the % refers to the signal ratio;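 also: cells stimulated with 0.4 nM T3 agonist during compound exposure; % is scaled to controls: 0 for no effect and ±100 for the full control effect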). The conditions noted are these: TR-UAS-bla HEK293, beta-lactamase ratio, antagonist mode, 18 h. An outline of the steps: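 TR-UAS-bla GripTite HEK293 cells in 2% charcoal/dextran FBS medium were preincubated 4 h at 37 C, given compound (0.59 nM to 92 uM) plus 0.4 nM T3 (final) for 18 h, then CCF4 for 2 h at RT; Hill fit gave IC50.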

Assay [6] has as its target Voltage-gated inwardly rectifying potassium channel KCNH2 (Homo sapiens) (UniProt Q12809). Briefly: qHTS Assay for Small Molecule Inhibitors of the Human hERG Channel Activity (AID 588834).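 Also: lower thallium flux fluorescence means stronger hERG block; nearly all actives have a fitted effect of over 50% in size.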 Also: potency is read from the fitted curve at half-maximal effect. As to conditions: U2OS BacMam hERG, FluxOR thallium flux fluorescence; series mostly up to 46.1 µM. The procedure, abridged:
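In hERG-transduced U2OS cells, dye-loaded for 1 hr at room temperature in dark, test compounds incubated 10 min at 37 °C before thallium stimulation. AC50 values derived by Hill modelling of concentration-response.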

Assay [7] concerns the target Luciferin 4-monooxygenase (Photinus pyralis) (UniProt P08659). Description: Biochemical firefly luciferase enzyme assay for NPC (AID 624030). Also: nearly all actives have a fitted effect of over 70% in size. Also: potency is read from the fitted curve at half-maximal effect. The conditions noted are these: purified P. pyralis luciferase, luminescence, 5 min; series mostly up to 58.6 µM. The procedure, abridged: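 Counter-screen for direct inhibition of the luciferase enzyme by approved-drug library compounds, run at 10 nM enzyme in 50 mM Tris acetate (final). Luminescence was read within 5 min of enzyme-buffer addition and normalized to PTC124 versus DMSO (0%).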

Assay [8] can be described thus: S16 Schwann cell viability assay (CellTiter-Glo assay) (AID 624031). Also: nearly all actives have a fitted effect of over 70% in size. Also: potency is read from the fitted curve at half-maximal effect. The conditions noted are these: S16 rat Schwann cells viability, 24 h; series mostly up to 57.5 µM. An outline of the steps:
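Native S16 Schwann cells (rat), serum-containing medium, overnight attachment then 24 h drug exposure at 37 °C/5% CO2. CellTiter-Glo ATP signal; normalized to cell-free and vehicle wells.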

Assay [9] can be described thus: S16 Schwann cell PMP22 intronic element firefly luciferase assay (AID 624032). Also: nearly all actives have a fitted effect of over 30% in size. Also: potency is read from the fitted curve at half-maximal effect. As to conditions: S16 rat Schwann cells, PMP22 element FLuc, 24 h; series mostly up to 57.5 µM. The procedure, abridged: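 Rat S16 Schwann cells stably carrying a PMP22 intronic element-driven Fluc reporter were seeded overnight, then exposed to compounds for 24 h at 37 °C. Luminescence was normalized to PTC124 (positive control) and DMSO (0% activity).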

Assay [10] in a line: qHTS for Inhibitors of the vitamin D receptor (VDR): Hit Validation using a Texas Red Assay (AID 602201). Also: potency is read from the fitted curve at half-maximal effect. As to conditions: VDR coregulator binding, Texas Red fluorescence polarization; agonist-bound VDR ligand-binding domain. From the text:
The vitamin D receptor (VDR) is a ligand-activated transcription factor and is partially responsible for the regulation of the endocrine system. This includes the transcriptional regulation of genes involved in the production of the parathyroid hormone (PTH) and the regulation of the blood calcium level. High levels of PHT can cause hypercalcemia in the case of primary and tertiary hyperparathyroidism. The VDR-mediated gene regulation, activated by its ligand 1,25-dihydroxyvitamin D3 (1,25-(OH)2D3), is governed by the recruitment of coactivators. Our hypothesis is that small molecules, with the ability to inhibit the interaction between VDR and certain coactivators, are able to selectively modulate VDR-mediated transcription. […]
In a collaboration between the University of Wisconsin, Milwaukee and the NIH Chemical Genomics Center (NCGC) a HTS-compatible enzymatic assay was developed. The assay uses fluorescence polarization as its read-out to measure the inhibition between VDR and coregulator peptide SRC2-3 exerted by small molecules. […]
Four microliter of either 1.5 uM VDR-LBD, […] LG19078, and 7 nM Texas Red (all final concentrations) in columns 1, 2, and 5 to 48 or 7 nM Texas Red in columns 3 and 4 are dispensed into black medium-binding solid bottom Greiner plates. […] It is then read on the Envision for a fluorescent polarization read-out (Ex 595 nm/Em 615 nm)

Values joined by “and” are separate entries in the source; they are usually repeats but may differ in a detail not shown here. Equal entries are not always repeated. Results filed as inconclusive are left out. Active and inactive are the calls of the source. Unless noted, calls follow the shape of the dose curve; as a rule, active = well fitted curve in the direction sought with a large enough effect; inconclusive = small, poorly fitted or top-dose-only effect, or another doubt; inactive = no such curve, though single readings can be large; an effect the other way counts as inactive or inconclusive.

Sequence of Thyroid hormone receptor beta (Homo sapiens) (P10828 whole entry, looked up): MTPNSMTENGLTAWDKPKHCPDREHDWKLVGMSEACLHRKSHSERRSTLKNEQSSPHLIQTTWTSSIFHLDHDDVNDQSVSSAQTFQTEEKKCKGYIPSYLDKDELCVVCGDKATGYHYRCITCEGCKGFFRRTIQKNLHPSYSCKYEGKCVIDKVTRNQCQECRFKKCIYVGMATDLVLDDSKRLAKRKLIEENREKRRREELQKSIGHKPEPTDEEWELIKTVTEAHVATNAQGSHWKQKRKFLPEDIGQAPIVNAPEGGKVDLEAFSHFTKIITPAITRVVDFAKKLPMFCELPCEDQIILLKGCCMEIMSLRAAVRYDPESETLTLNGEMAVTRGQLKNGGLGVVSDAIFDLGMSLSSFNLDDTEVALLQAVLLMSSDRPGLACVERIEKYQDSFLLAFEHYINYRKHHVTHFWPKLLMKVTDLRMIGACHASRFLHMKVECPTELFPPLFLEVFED
Sequence of Voltage-gated inwardly rectifying potassium channel KCNH2 (Homo sapiens) (Q12809 whole entry, looked up): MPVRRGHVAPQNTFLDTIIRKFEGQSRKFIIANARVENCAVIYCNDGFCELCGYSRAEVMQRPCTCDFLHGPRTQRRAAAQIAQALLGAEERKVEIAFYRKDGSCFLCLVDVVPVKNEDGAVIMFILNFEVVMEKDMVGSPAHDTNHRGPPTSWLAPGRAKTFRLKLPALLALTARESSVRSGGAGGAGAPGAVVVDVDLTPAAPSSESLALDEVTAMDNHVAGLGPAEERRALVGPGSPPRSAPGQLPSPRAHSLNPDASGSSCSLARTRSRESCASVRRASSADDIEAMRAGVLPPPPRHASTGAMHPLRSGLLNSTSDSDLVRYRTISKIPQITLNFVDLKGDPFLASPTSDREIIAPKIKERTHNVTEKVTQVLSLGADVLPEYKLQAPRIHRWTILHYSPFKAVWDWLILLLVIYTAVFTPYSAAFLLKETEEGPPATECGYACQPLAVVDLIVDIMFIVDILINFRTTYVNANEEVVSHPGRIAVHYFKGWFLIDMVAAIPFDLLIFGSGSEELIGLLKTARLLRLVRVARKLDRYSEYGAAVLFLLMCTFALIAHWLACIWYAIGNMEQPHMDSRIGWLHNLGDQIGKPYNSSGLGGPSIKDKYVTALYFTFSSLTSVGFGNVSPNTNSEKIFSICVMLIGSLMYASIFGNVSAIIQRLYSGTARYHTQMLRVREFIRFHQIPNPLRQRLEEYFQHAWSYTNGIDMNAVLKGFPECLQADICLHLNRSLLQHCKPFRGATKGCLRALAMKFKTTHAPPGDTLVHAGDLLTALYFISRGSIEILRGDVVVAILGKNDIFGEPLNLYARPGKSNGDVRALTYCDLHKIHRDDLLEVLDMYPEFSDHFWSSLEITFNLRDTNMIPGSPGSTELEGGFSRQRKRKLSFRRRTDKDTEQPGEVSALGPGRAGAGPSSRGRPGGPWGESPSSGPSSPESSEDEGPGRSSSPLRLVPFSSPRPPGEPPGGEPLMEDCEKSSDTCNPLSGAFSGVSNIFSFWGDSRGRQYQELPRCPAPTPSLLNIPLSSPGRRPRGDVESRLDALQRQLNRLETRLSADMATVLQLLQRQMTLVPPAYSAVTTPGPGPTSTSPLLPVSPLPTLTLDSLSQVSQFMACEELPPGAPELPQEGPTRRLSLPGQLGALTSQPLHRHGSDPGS
Sequence of Retinoic acid receptor RXR-alpha (Homo sapiens) (P19793 whole entry, looked up): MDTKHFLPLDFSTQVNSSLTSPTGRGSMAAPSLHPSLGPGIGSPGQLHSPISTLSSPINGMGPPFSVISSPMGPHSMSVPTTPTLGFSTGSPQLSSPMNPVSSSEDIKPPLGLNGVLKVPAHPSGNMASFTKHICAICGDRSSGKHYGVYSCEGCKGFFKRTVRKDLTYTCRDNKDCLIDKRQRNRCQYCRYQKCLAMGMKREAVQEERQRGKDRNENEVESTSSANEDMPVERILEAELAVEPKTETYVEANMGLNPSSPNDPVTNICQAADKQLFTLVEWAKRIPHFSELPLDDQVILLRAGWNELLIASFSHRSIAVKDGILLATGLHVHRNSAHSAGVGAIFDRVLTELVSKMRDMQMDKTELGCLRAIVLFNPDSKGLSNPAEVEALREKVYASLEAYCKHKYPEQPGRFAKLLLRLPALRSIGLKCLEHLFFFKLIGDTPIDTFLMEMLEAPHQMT
Sequence of Luciferin 4-monooxygenase (Photinus pyralis) (P08659 whole entry, looked up): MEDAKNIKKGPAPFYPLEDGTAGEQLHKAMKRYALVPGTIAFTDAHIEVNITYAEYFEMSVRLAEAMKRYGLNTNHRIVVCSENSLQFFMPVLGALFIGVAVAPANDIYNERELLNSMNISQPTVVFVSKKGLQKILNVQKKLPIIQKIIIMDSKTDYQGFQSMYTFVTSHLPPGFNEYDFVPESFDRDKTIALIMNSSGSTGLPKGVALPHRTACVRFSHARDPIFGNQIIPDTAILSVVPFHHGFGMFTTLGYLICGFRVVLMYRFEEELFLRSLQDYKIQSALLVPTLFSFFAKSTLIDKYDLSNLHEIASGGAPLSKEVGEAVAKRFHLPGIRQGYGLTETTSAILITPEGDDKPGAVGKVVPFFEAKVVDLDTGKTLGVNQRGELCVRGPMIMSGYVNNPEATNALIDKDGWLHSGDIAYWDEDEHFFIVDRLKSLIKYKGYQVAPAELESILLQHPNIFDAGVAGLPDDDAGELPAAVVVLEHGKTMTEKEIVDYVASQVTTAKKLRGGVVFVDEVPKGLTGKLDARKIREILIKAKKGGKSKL

In the case of `O=c1cc(-c2ccccc2)oc2cc(O)cc(O)c12`, the outcome in [1] was inactive.
In the case of `CCCCC1C(=O)N(c2ccccc2)N(c2ccccc2)C1=O`, the max response is 4.5% and 6.7% in assay [2]; 1.64% and -10.6% in [3]; 0.963% (inactive) and -0.138% (inactive) in assay [4]. Also, in assay [1], the outcome was inactive. In addition, the activity change % (negative = inhibition) in assay [5] was 6.78% (inactive). The Potency result in [6], in assay [7], in assay [8] and in assay [9] was “inactive” throughout.
Consider `O=C(O)c1c(Cl)c(Cl)c(Cl)c(Cl)c1-c1c2cc(I)c(=O)c(I)c-2oc2c(I)c(O)c(I)cc12`, for which the Potency in [6] is 12.6 µM (active); in assay [7] it was 25.6 µM (active). Moreover, in assay [8], the Potency result is “inactive”.
As to `Cc1cccc(C)c1OCC(C)N` (stereo not drawn), the Potency result in assay [6], in assay [7], in assay [8] and in assay [9] was “inactive” each time.
For the compound `O=C(O)c1cc(-c2ccccc2)nc2ccccc12`, the max response in [2] is 26.3%; in assay [3], 9.45%; in [4] it was -7.59% (inactive). Further, the result in assay [1] was inactive. Further, the activity change % (negative = inhibition) in [5] is 5.82% (inactive). Further, the Potency result in assay [6], in [8] and in assay [9] was “inactive” throughout. Moreover, the Potency in assay [7] was 18.6 µM (active).
`CC/C(=C(\c1ccccc1)c1ccc(OCCN(C)C)cc1)c1ccccc1`: the Potency entry in assay [7] is “inactive”. For the same compound, in [8], the Potency is 32.2 µM (active).
Consider `O=C(NCCN1CCOCC1)c1ccc(Cl)cc1`, for which the Potency result in assay [6], in assay [7] and in assay [9] was “inactive” each time.
Consider `O=C1Nc2ccc(Cl)cc2C(C#CC2CC2)(C(F)(F)F)O1` (stereo not drawn), for which the Potency result in assay [7] and in assay [8] was “inactive” in each case.
Take `CCN(CC)CCOC(=O)c1ccc(N)cc1`: the Potency entry in [6], in [7], in assay [8] and in [9] was “inactive” in each case.
Take `CC(C)(C)c1ccc(C(O)CCCN2CCC(C(O)(c3ccccc3)c3ccccc3)CC2)cc1` (stereo not drawn): the Potency result in assay [7] and in [9] was “inactive” each time. Moreover, in assay [8], the Potency is 16.1 µM (active).
Take `Clc1ccc(COC(Cn2ccnc2)c2ccc(Cl)cc2Cl)cc1` (stereo not drawn): the Potency entry in assay [7] and in assay [8] was “inactive” throughout.
`CC1(C)CCC2=C(O1)c1ccccc1C(=O)C2=O`: in assay [10], the Potency was 14.1 µM (active).
As to `CC(=O)Oc1cc2c(s1)CCN(C(C(=O)C1CC1)c1ccccc1F)C2` (stereo not drawn), the Potency entry in assay [7] is “inactive”.
Regarding `COc1ccccc1N1CCN(CCCNc2cc(=O)n(C)c(=O)n2C)CC1`, the Potency entry in [6], in assay [7], in assay [8] and in assay [9] was “inactive” in each case.
With `CCCCCN(C)CCC(O)(P(=O)(O)O)P(=O)(O)O`, the Potency entry in assay [7], in assay [8] and in assay [9] was “inactive” throughout.
Regarding `CC(=O)CCCCn1c(=O)c2c(ncn2C)n(C)c1=O`, the Potency result in [6], in assay [7], in assay [8] and in assay [9] was “inactive” each time.
For `NC(N)=Nc1nc(CSCC/C(N)=N/S(N)(=O)=O)cs1`, the Potency entry in [7], in assay [8] and in [9] was “inactive” throughout.
As to `CN1C[C@H]2c3ccccc3Oc3ccc(Cl)cc3[C@@H]2C1`, in assay [7], the Potency entry was “inactive”.
As to `C[N+](C)(C)CCCCCC[N+](C)(C)C`, the Potency entry in [6], in [7], in assay [8] and in assay [9] was “inactive” in each case.
In the case of `O=C(O)CCc1nc(-c2ccccc2)c(-c2ccccc2)o1`, the Potency entry in [6], in [7], in [8] and in assay [9] was “inactive” each time.
In the case of `CC(C)NCC(O)COc1cccc2[nH]ccc12` (stereo not drawn), the Potency entry in assay [6], in assay [7], in assay [8] and in assay [9] was “inactive” throughout.
Take `NCCS`: the Potency result in assay [6], in [7], in assay [8] and in assay [9] was “inactive” throughout.
Turning to `CCOC(=O)O[C@]1(C(=O)OCCl)CC[C@@H]2[C@H]3CCC4=CC(=O)C=C[C@]4(C)[C@@H]3[C@@H](O)C[C@@]21C`, the Potency result in [6], in assay [7], in assay [8] and in assay [9] was “inactive” throughout.
Take `COc1ccc(Cc2nccc3cc(OC)c(OC)cc23)cc1OC`: the Potency entry in [7] and in assay [8] was “inactive” each time.
Consider `CC1(C)O[C@H]2C[C@@H]3[C@H]4CCC5=CC(=O)C=C[C@]5(C)[C@@]4(F)[C@@H](O)C[C@]3(C)[C@]2(C(=O)CO)O1`, for which the Potency result in [6], in assay [7], in assay [8] and in [9] was “inactive” in each case.
For `COCCCCC(=NOCCN)c1ccc(C(F)(F)F)cc1`, the Potency result in assay [7] and in [9] was “inactive” each time.
With `CCN(CC)CCNC(=O)c1ccc(N)cc1`, the Potency result in assay [7], in [8] and in assay [9] was “inactive” each time.
As to `O=C1NCC2(CCN(CCc3ccccc3)CC2)O1`, the Potency entry in [6], in assay [7], in assay [8] and in assay [9] was “inactive” in each case.
In the case of `NC[C@@H]1O[C@@H](O[C@H]2[C@@H](O)[C@H](O[C@@H]3[C@@H](O)[C@@H](N)C[C@H](N)[C@H]3O[C@H]3O[C@H](CN)[C@@H](O)[C@@H](O)[C@H]3N)O[C@H]2CO)[C@H](N)[C@@H](O)[C@@H]1O`, in assay [7], the Potency entry was “inactive”.
Consider `N#C[C@H]1C[C@H]2C[C@@H]2N1C(=O)[C@@H](N)C12CC3CC(CC(O)(C3)C1)C2`, for which, in assay [7], the Potency entry was “inactive”.
Take `COc1cc2ncnc(Nc3ccc(F)c(Cl)c3)c2cc1OCCCN1CCOCC1`: the Potency result in [7] was “inactive”. Further, in assay [9], the Potency is 36.1 µM (active).
Take `CN1[C@@H]2CCC[C@@H]1CC(NC(=O)c1nn(C)c3ccccc13)C2` (stereo partly drawn): the Potency entry in assay [7] was “inactive”.
For the compound `CCN1CCC[C@H]1CNC(=O)c1cc(S(N)(=O)=O)ccc1OC`, the Potency result in assay [6], in assay [7], in assay [8] and in [9] was “inactive” in each case.
Consider `Cc1nnc(C(C)C)n1C1C[C@H]2CC[C@@H](C1)N2CC[C@H](NC(=O)C1CCC(F)(F)CC1)c1ccccc1` (stereo partly drawn), for which, in [7], the Potency entry was “inactive”.
In the case of `Cc1cnc(C(=O)O)c[n+]1[O-]`, the Potency result in assay [6], in [7], in assay [8] and in assay [9] was “inactive” each time.

The values above are taken from PubChem BioAssay (NCATS).
